Results on 88 molecules are retold here after PubChem BioAssay AID588852 (The Scripps Research Institute Molecular Screening Center, 2011).

Hit rate of the full screen: of about 360,000 compounds, about 4,600 (1.3%) were called active. Only a selection was taken, and actives are over-represented in it overall. Values without a mark were called inactive.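 Rule for the calls: active = percent inhibition above its own plate's cutoff, namely the mean of that plate's compound wells plus 3 SD; inactive = the rest.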

Muscarinic acetylcholine receptor M1 (Homo sapiens), sequence (P11229 whole entry, looked up): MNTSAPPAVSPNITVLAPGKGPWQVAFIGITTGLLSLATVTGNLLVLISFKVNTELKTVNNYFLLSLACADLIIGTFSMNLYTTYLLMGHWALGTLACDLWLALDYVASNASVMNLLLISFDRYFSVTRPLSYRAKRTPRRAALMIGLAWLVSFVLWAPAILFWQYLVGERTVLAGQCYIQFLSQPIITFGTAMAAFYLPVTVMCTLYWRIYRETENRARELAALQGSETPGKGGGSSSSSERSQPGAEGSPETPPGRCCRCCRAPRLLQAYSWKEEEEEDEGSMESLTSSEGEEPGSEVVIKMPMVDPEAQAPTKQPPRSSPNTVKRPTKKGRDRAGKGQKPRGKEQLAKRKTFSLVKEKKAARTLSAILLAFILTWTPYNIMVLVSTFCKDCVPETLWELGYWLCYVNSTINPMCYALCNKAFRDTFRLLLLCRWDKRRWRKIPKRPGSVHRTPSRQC

This experiment concerns the target Muscarinic acetylcholine receptor M1 (Homo sapiens) (UniProt P11229). The experiment is described as follows: CHRM1 blockers of acetylcholine calcium response – CHO-K1 cells, Fluo-8 calcium fluorescence, 1536-well, primary screen (AID 588852).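 Note: peak over basal fluorescence ratio during 140 s after agonist addition; 0% = ACh EC80 plus DMSO and 100% = DMSO alone without agonist.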 The conditions noted are these: CHO-K1 hM1, Fluo-8 calcium fluorescence, ACh EC80 antagonist; at 3 µM; hits give high values.
As to `COc1cccc(-c2cnc3c(NC(C)=O)cc(-c4cc(F)ccc4OC)cn23)c1`, the inhibition was 13.1%.
To `NCCCCC(C(=O)O)N(C(=O)OCc1ccccc1)C(=O)OCc1ccccc1` (stereo not drawn) belongs 2.44%; to `CCC(=O)c1ccc(N2CCN(C(=O)c3cc([N+](=O)[O-])ccc3F)CC2)c(F)c1`, 11.9%.
To `COc1ccc(CN2CCCC(C(=O)c3ccc(Cl)cc3)C2)cc1Cn1cncn1` (stereo not drawn) belongs 75.4% (active).
With `CN(Cc1ccccc1)C(=O)CSc1nc2ccccc2[nH]1` the figure was -5.93%; with `CC(=O)Nc1ccc(C(=O)CSc2nnc(Cc3ccccc3)o2)cc1`, -12.2%.
With `O=C(CC1CCCCC1)Nc1c2c(nn1-c1ccc(F)cc1)CS(=O)(=O)C2`, the inhibition was 104% (active).
With `Cc1onc(C(=O)NN)c1C(=O)N1CCN(C(c2ccccc2)c2ccccc2)CC1` the figure was 4.44%; with `CC(C)OCCCNc1ncnc2c1[nH]c1ccc(F)cc12`, 49.6% (active); with `CC(=O)Nc1cccc(-c2ccnc3c2CC(C)(C(=O)NCc2ccccc2)O3)c1` (stereo not drawn), -11.3%.
To `O=C(NCC(O)c1nc2ccccc2[nH]1)c1ccc(Br)cc1` (stereo not drawn) belongs -13.3%; to `N#C/C(=C\c1ccc(N2CCOCC2)o1)C(=O)N1CCOCC1`, -4.72%; to `CC(CN1CCCCC1)c1ccccc1` (stereo not drawn), -23.4%.
With `COC(=O)c1ccc(NC(=O)CSc2nnc(-c3ccncc3)n2C)cc1` the figure was -9.95%; with `Cc1cc(C)n2nc(C(=O)OCC(=O)N(CCC#N)c3ccc(F)cc3)nc2n1`, -14.2%.
As for `COc1ccccc1NC(=S)N1CCN(C(c2ccccc2)c2ccccc2)CC1`, the inhibition is 53.1% (active).
With `COc1cc(C(C(=O)NC2CCCC2)N(Cc2ccccc2)C(=O)c2snc(C(N)=O)c2N)ccc1O` (stereo not drawn) the figure was 0.09%.
With `COc1ccccc1CNS(=O)(=O)c1cc(C(=O)NCc2ccccn2)c(Cl)cc1Cl` the figure was 5.67%; with `CC1CCC2CCCCC2N1C(=O)c1cc([N+](=O)[O-])cc([N+](=O)[O-])c1` (stereo not drawn), -3.75%; with `CSCCNCc1cn(-c2ccc(F)cc2F)nc1-c1ccccc1C`, -13.6%.
With `CC(NC(=O)COc1cccnc1[N+](=O)[O-])c1ccc(Cl)cc1Cl` (stereo not drawn) the figure was 42.6% (active).
In the case of `CC(C)C1Nc2c(C(=O)O)cccc2C(Nc2ccccc2C(=O)O)C1(C)C` (stereo not drawn), the inhibition was 2.52%.
Regarding `c1ccc2c(c1)CSc1sccc1C2=C1CCNCC1`, the inhibition was 99.6% (active).
To `COc1ccccc1C(=O)NC(CCSC)C(=O)N1CCN(C(C)=O)CC1` (stereo not drawn) belongs -18.2%; to `CN(Cc1ccccc1)C(=O)COc1ccccc1`, 1.72%.
To `COc1ccc(C(=O)Oc2ccc(-c3nnco3)cc2)cc1S(=O)(=O)N1CCOCC1` belongs 0.6%; to `O=C(NCc1ccccc1Cl)C1CCN(S(=O)(=O)N2CCOCC2)CC1`, 0.29%; to `Cc1ccccc1N(C(=O)CNC(=O)c1cccs1)C(C(=O)NC1CCCC1)c1ccncc1` (stereo not drawn), -4.08%.
For `Cc1ccc([C@H]2N[C@]3(CCCN(Cc4ccccc4)C3=O)[C@H]3C(=O)N(Cc4ccccc4)C(=O)[C@@H]23)cc1`, the inhibition was -11.4%.
With `COc1ccc(CNC(=O)C(C)NCc2ccccc2Cl)cc1` (stereo not drawn), the inhibition was 1.81%.
In the case of `O=C(NCCN1CCOCC1)c1ccccc1N1C(=O)[C@@H]2Cc3c([nH]c4ccccc34)C(c3cccc(Cl)c3)N2C1=O` (stereo partly drawn), the inhibition is 9.91%.
With `O=C(NNS(=O)(=O)c1ccc(Cl)cc1)C1CCN(Cc2ccccc2)CC1` the figure was 57.4% (active); with `C=CCN(c1ccc(Cl)cc1)S(=O)(=O)c1cccc(C(=O)OCC(=O)N(C)C)c1`, -8.38%; with `Cc1ccc2cc(C)c(N3CCC(C)CC3)nc2c1`, 1.39%.
With `CC(=O)N(Cc1cc(=O)[nH]c2ccccc12)c1ccc(C)cc1C` the figure was -12.4%; with `Cc1ccc(C)c(NC(=O)CN(C)C(=O)COc2ccc3ccccc3c2)c1`, -15%; with `Cc1ccn2c(=O)c(C(=O)NCCC3=CCCCC3)c(O)nc2c1`, -8.96%.
As for `Cc1ccc(C(=O)NC(C)C(c2cccs2)N2CCOCC2)cc1C` (stereo not drawn), the inhibition was -6.99%.
To `COc1ccccc1-c1cc2nc(NCc3cccc(Cl)c3)ccn2n1` belongs -15.4%; to `NC(c1csc(NC(=O)Nc2ccccc2Oc2ccccc2)n1)c1ccccc1Cl` (stereo not drawn), -3.63%.
With `CCOC(=O)C1=CCC2C(=O)N(Cc3ccccc3)C(=O)C12` (stereo not drawn) the figure was -8.51%; with `COc1cc(CC(=O)Nc2nc(-c3ccc(F)c(F)c3)cs2)cc(OC)c1OC`, 32.3% (active); with `CCOC(=O)c1cccc(NC(=O)CN2C(=O)C3CC=CCC3C2=O)c1` (stereo not drawn), -6.58%.
As for `CN(C)CCOc1cccc(Br)c1`, the inhibition is 17.3%.
To `O=C(OCC(=O)N1CCc2ccccc21)C1CCCN1S(=O)(=O)c1ccc(Cl)cc1` (stereo not drawn) belongs -8.54%; to `N#Cc1ccc(OCCN2C(=O)NC3(CCSC3)C2=O)cc1` (stereo not drawn), 5.7%; to `Cc1ccccc1C(OCC(O)CN1CCCCC1CCO)c1ccccc1` (stereo not drawn), 28.9% (active).
With `C=C1C(=O)[C@]23C[C@H]1CCC2[C@@]1(C)C(C[C@@H]3O)[C@](C)(C(=O)O)CC[C@@H]1O` (stereo partly drawn), the inhibition was -14.8%.
With `COCc1cc(=O)[nH]c(-c2ccc(C(F)(F)F)cc2)n1` the figure was -16.9%; with `O=S(=O)(Nc1ccc(Oc2ncccn2)c(Cl)c1)c1ccc(F)cc1`, -16.8%.
To `CC(C)(O)C#Cc1ccc(CNC[C@H]2O[C@@H](n3cnc4c(=O)[nH]c(N)nc43)[C@H](O)[C@@H]2O)s1` belongs 3.48%; to `O=C(c1ccc(N2CCCC2=O)cc1)N1CCN(c2ccc(C(F)(F)F)cc2[N+](=O)[O-])CC1`, 53.8% (active).
As for `CCN(C(=O)COC(=O)c1c(C)nn(-c2ccccc2)c1Cl)c1c(N)n(Cc2ccccc2)c(=O)[nH]c1=O`, the inhibition was -4.94%.
To `CC(Oc1cc2oc(=O)c3c(c2cc1Cl)CCCC3)C(=O)NCc1ccncc1` (stereo not drawn) belongs 1.37%; to `COc1ccc(-c2cc(C(=O)NCCCN3CCCC3=O)c3ccccc3n2)cc1OC`, 19.9%.
With `Cc1cc(C)cc(C(=O)NCCN2CCOCC2)c1` the figure was -11.1%; with `CCc1nc2c(OCc3cccc(OC)c3)cccn2c1N(C)C(=O)C(C)C`, 5.18%.
To `CCCCNc1c(-c2ccc(OC)c(Sc3ccc(OC)cc3)c2)nc2ccc(Cl)cn12` belongs 19.9%; to `CN(C)CCOc1ccc(Cl)cc1C(C)(C)C`, 66.2% (active); to `COc1cc(NC(=O)c2cc(-c3ccc(F)cc3OC(C)C)n[nH]2)cc(OC)c1OC`, 8.53%.
For the molecule `CC(C)N(Cc1ccccc1)C(=O)COC(=O)c1ccccc1SCC(=O)N1CCCC1`, the inhibition was 32.7% (active).
To `COc1cc(C=C(OC(C)=O)c2ccc3c(c2)OCO3)cc(OC)c1OC` belongs 17.2%; to `NC(c1ccccc1)c1csc(NC(=O)Nc2cccc(C(F)(F)F)c2)n1` (stereo not drawn), 6.11%; to `Nc1ncnc2c1ncn2[C@@H]1O[C@H](C(=O)N2CCSC2)[C@@H](O)[C@H]1O`, -21.6%.
On to `Cc1nn(C)c(Cl)c1CN1CCC(Oc2ccc(C(=O)N3CCCC3)cc2)CC1`, for which the inhibition is 8.44%.
To `O=C(c1ccco1)N1CCN(C(=O)C2c3ccccc3Oc3ccccc32)CC1` belongs 11.3%.
With `COc1cccc2c1OCC(CN1CCN(C3CCCCC3)C(CCO)C1)=C2` (stereo not drawn) the figure was 28%; with `Cc1cc(=O)oc2cc(OCC3CC(c4ccccc4Cl)=NO3)ccc12` (stereo not drawn), -6.21%.
To `Cc1ccc(C(C)C)cc1OCCN1CCCC1` belongs 53% (active); to `NC(=O)C1=C[C@@H](c2csc3ccccc23)C[C@@H](OCc2ccc(CO)cc2)O1`, -1.54%.
In the case of `Cc1onc(-c2ccccc2Cl)c1C(=O)OCc1nnc(-c2ccccc2)o1`, the inhibition is 1.39%.
With `CN(C)Cc1c(C(=O)N/N=C/c2ccccc2OCc2ccc(F)cc2)nnn1-c1nonc1N` the figure was -17.7%; with `CCc1nc2c(OCc3ccc(Cl)cc3Cl)cccn2c1N(C)C(=O)C(C)C`, 2.38%; with `COc1ccc(CN(CC(=O)NC2CCCC2)C(=O)CCC(=O)Nc2cc(C)on2)cc1`, -0.71%.
With `Cc1cn([C@H]2C[C@H](O)[C@@H](/C=C/C(=O)NCCCc3ccccc3)O2)c(=O)[nH]c1=O` the figure was -25.2%.
With `COc1ccc(CN(C)C(=O)Cc2ccsc2)c(OC)c1OC` the figure was -4.83%; with `CCCCOc1ccc(C(=O)NN2CCN(C)CC2)cc1`, 44.4% (active).
Consider `O=C(Nc1cccc(Cl)c1N1CCOCC1)c1ccc2c(c1)OCCO2`, for which the inhibition was -6.53%.
With `Cc1ccccc1OCC(=O)Nc1ccc(N2CCN(C(=O)C(C)C)CC2)c(Cl)c1` the figure was 34.5% (active); with `O=C(NCc1cccnc1)c1nc(-c2cccs2)no1`, -2.8%.
With `Cn1c(=O)n(C)c2cc(NS(=O)(=O)c3ccc(F)cc3)ccc21` the figure was 4.92%; with `COc1ccc(/C=N/NC(=O)C(C)N(c2ccc(OC)cc2)S(C)(=O)=O)cc1` (stereo not drawn), 3.35%.
To `Nc1ncnc2c1ncn2[C@@H]1O[C@H](C(=O)N2CCCN(Cc3ccccc3F)CC2)[C@@H](O)[C@H]1O` belongs -21.5%; to `CN(C(=O)CN1CCN(c2cc(-c3ccc(OCc4ccccc4)cc3)ncn2)CC1)c1ccccc1`, 30.1% (active).
Turning to `Cc1cc([N+](=O)[O-])nn1CC(=O)Nc1ccc(Cc2ccncc2)cc1`, the inhibition was 28.3% (active).
To `C[C@@H]1CN([C@@H](C)CO)C(=O)c2cc(Br)cnc2O[C@H]1CN(C)Cc1ccc(-c2ccccc2)cc1` belongs -3.44%.
With `Cc1cccc(CN2CCC(n3nccc3NC(=O)c3ccccc3C)CC2)n1` the figure was -7.86%; with `CN(Cc1cnccn1)C(=O)c1cc(COc2cccc(C(F)(F)F)c2)on1`, -11.2%.
